# From PubChem BioAssay (Tox21)
# Where “and” joins values, the source holds several entries; their conditions need not be identical. Equal entries are not always repeated. Records with an inconclusive call do not appear. Where a call stands in place of a potency, no number is given. More than one record can exist for a structure, and the calls need not agree. Calls of active or inactive are those of the source. Unless noted, calls follow the shape of the full dose curve.
# How the values were obtained:
# [1] = Nuclear factor erythroid 2-related factor 2/antioxidant responsive element (Nrf2/ARE) small molecule agonists: luciferase reporter gene qHTS assay in human keratinocytes (AID 1919969); also: nearly all actives have a fitted effect of over 35% in size
# [2] = molecular target: Gonadotropin-releasing hormone receptor (Homo sapiens) (UniProt P30968); assay: Human gonadotropin-releasing hormone receptor (GnRHR) small molecule agonists, calcium flux assay in GnRHR-HEK293 cells (AID 1920063); also: nearly all actives have a fitted effect of over 35% in size
# Outline: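 GnRHR-HEK293, 1500 cells/well, 18 h 37 C/5% CO2; Ca dye 1 h 37 C; cpd pinned (DMSO), agonist mode; kinetic FL 480/540, 3 min, 1 s reads; 15 conc, n=3.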
# [3] = molecular target: KiSS-1 receptor (Homo sapiens) (UniProt Q969F8); assay: Human kisspeptin (KISS1R) small molecule agonists, calcium flux assay in KISS1R-HEK293 cells (AID 1920064; active = well fitted activation curve with a large enough effect in the repeat runs)
# Outline: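 Stable human KISS1R HEK293 line; 18 h plating, 37 C/5% CO2; calcium dye 1 h 37 C; compound pin transfer; kinetic fluorescence Ex/Em 480/540, 3 min.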
# [4] = G protein-coupled receptor (GPCR) small molecule agonists, calcium flux assay: HEK293 wild type cell line counter screen (AID 1920065)
# Outline: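 Kinetic fluorescence at Ex/Em 480/540, recorded every second over 3 min, served as the read-out after compound addition. Each compound was tested at 15 concentrations in triplicate on cells pre-loaded with calcium dye for 1 h.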
# [5] = p53 small molecule agonists, cell-based qHTS assay with human liver microsomes (AID 1963577)
# Outline: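 Fluorescence of the beta-lactamase reporter in p53RE-bla cells, detected with LiveBLAzer substrate (2 h, room temperature, dark), served as the read-out after 16 h compound exposure at 37 C with human liver microsomes and NADPH, each 0.5 mg/mL final.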
# [6] = p53 small molecule agonists, cell-based qHTS assay with rat liver microsomes (AID 1963578)
# Outline: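 Cells carrying a p53 response element–beta-lactamase reporter were plated and rested 5 h, then dosed with compound in DMSO plus rat liver microsomes and NADPH, each at 0.5 mg/mL final. After 16 h at 37 C, LiveBLAzer substrate was added for 2 h.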
# [7] = p53 small molecule agonists, cell-based qHTS assay with rat liver microsomes: qHTS cell viability counter screen (AID 1963580); also: nearly all actives have a fitted effect of over 45% in size; also: potency is read from the fitted curve at half-maximal effect
# Outline: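 Viability is assessed in parallel with the p53 reporter read: HCT-116 p53RE-bla cells receive compounds plus rat microsomes and NADPH (0.5 mg/mL final apiece), incubate 16 h at 37 C, and then CellTiter-Glo luminescence is recorded.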
# [8] = p53 small molecule agonists, cell-based qHTS assay: qHTS cell viability counter screen (AID 1963581); also: nearly all actives have a fitted effect of over 45% in size
# Outline: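 HCT-116 p53RE-bla cells, 4,000/well, plated 5 h before compound pin transfer; 16 h at 37 C; bla substrate 2 h RT; then CellTiter-Glo, 30 min RT, luminescence.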
# [9] = molecular target: 5-hydroxytryptamine receptor 2A (Homo sapiens) (UniProt P28223); assay: 5-hydroxytryptamine receptor 2A (HTR2A) small molecule antagonists, cell-based qHTS assay (AID 1963586); also: nearly all actives have a fitted effect of over 45% in size; also: potency is read from the fitted curve at half-maximal effect
# Outline: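 Antagonist-mode intracellular calcium assay: DOI (4 nM) added after 5 min compound pre-incubation at room temperature to dye-loaded HTR2A-CHO cells. Fluorescence followed for 3 min, sampled every second.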
# [10] = molecular target: 5-hydroxytryptamine receptor 2A (Homo sapiens) (UniProt P28223); assay: 5-hydroxytryptamine receptor 2A (HTR2A) small molecule agonists, cell-based qHTS assay (AID 1963587); also: nearly all actives have a fitted effect of over 30% in size; also: potency is read from the fitted curve at half-maximal effect
# Outline: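 CHO cells stably expressing human HTR2A, plated 18 h, loaded with calcium dye 1 h at 37 C. Agonist mode: compounds added and intracellular calcium fluorescence recorded kinetically for 2 min at 1 sec intervals.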
# [11] = molecular target: Muscarinic acetylcholine receptor M1 (Homo sapiens) (UniProt P11229); assay: Cholinergic receptor muscarinic 1 (CHRM1) small molecule antagonists, cell-based qHTS assay (AID 1963588); also: nearly all actives have a fitted effect of over 40% in size; also: potency is read from the fitted curve at half-maximal effect
# Outline: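 CHRM1-CHO calcium-flux assay, antagonist mode. Cells were seeded 18 h, dye-loaded 1 h at 37 C and given compound for 5 min at RT, then acetylcholine was added at 50nM. FDSS fluorescence was read 3 min; 15 concentrations, three runs.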
# [12] = molecular target: Muscarinic acetylcholine receptor M1 (Homo sapiens) (UniProt P11229); assay: Cholinergic receptor muscarinic 1 (CHRM1) small molecule agonists, cell-based qHTS assay (AID 1963589); also: nearly all actives have a fitted effect of over 35% in size
# Outline: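 Human M1 in stable CHO line; 18 h plating, 1 h dye load 37 C; cpd added (agonist mode); Ca2+ fluorescence kinetic read, 1 s intervals; 15 conc, 3 runs.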
# [13] = cAMP Responsive Elements (CRE) small molecule agonists, cell-based qHTS assay (AID 1963590)
# Outline: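 HEK 293T CRE-bla, 2,000 cells/well, 18 h preincubation 37 C/5% CO2; cpds (DMSO) pinned, 3 h; LiveBLAzer B/G FRET substrate, 2 h RT.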
# [14] = cAMP Responsive Elements (CRE) small molecule antagonists, cell-based qHTS assay (AID 1963591; active = well fitted inhibition curve with a large enough effect in the signal ratio in the repeat runs, not every such curve was filed as active; the % refers to the signal ratio)
# Outline: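 Beta-lactamase reporter read by FRET substrate (LiveBLAzer B/G) after 2 h at room temperature. CRE-bla HEK293T cells had received compound plus 0.25 uM (final) NKH477 for 3 h at 37 °C.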
# [15] = molecular target: Beta-2 adrenergic receptor (Homo sapiens) (UniProt P07550); assay: Adrenergic beta2 receptor (ADRB2) small molecule antagonists, cell-based qHTS assay (AID 1963592); also: series mostly up to about 92 µM; nearly all actives have a fitted effect of over 50% in size
# Outline: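 Cells (CHO, stable ADRB2 overexpression) incubated 18-20hr at 37C; compounds added from DMSO; agonist mix (1nM isoproterenol, 100uM IBMX, 25uM Ro-20-1724) added; 0.5hr RT; d2-cAMP and anti-cAMP-cryptate added; 1hr RT; 665/615 nm read.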
# [16] = molecular target: Beta-2 adrenergic receptor (Homo sapiens) (UniProt P07550); assay: Adrenergic beta2 receptor (ADRB2) small molecule agonists, cell-based qHTS assay (AID 1963593);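 also: CHO cells stably overexpressing human ADRB2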
# Outline: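 CHO cells stably over-expressing ADRB2 were plated overnight at 37C, then dosed with compounds plus a stimulation mix containing 100uM IBMX and 25uM Ro-20-1724 for 0.5hr at room temperature. cAMP was measured by HTRF competition, 1hr.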
# [17] = molecular target: D(2) dopamine receptor (Homo sapiens) (UniProt P14416); assay: Dopamine D2 receptor (DRD2) small molecule agonists, cell-based qHTS assay (AID 1963594); also: nearly all actives have a fitted effect of over 35% in size
# Outline: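 HEK293 cells stably expressing human DRD2, pre-treated with PDE inhibitor Ro20-1724 (0.1 mM final) and compound 10 min at room temperature, then stimulated with NKH477 (200nM […]) for 30 min. cAMP read by HTRF (665/620 nm).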
# [18] = molecular target: D(2) dopamine receptor (Homo sapiens) (UniProt P14416); assay: Dopamine D2 receptor (DRD2) small molecule antagonists, cell-based qHTS assay (AID 1963595; active = well fitted inhibition curve with a large enough effect in the signal ratio in the repeat runs, with a control signal flat; the % refers to the signal ratio; also: potency is read from the fitted curve at half-maximal effect)
# Outline: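 HTRF cAMP read-out at 665 and 620 nm emission (340 nm excitation). Antagonist mode: compounds were tested against 12 nM quinpirole in DRD2-HEK293 cells, with 200 nM NKH477 raising cAMP and 0.1 mM Ro20-1724 blocking its breakdown.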
# [19] = p53 small molecule agonists, cell-based qHTS assay with human liver microsomes: qHTS cell viability counter screen (AID 1963579); also: nearly all actives have a fitted effect of over 45% in size; also: potency is read from the fitted curve at half-maximal effect
# Outline: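 Cytotoxicity counter screen: p53RE-bla, 4,000 cells/well; 5 h settle, 37 C/5% CO2; cpd + HLM 0.5 mg/mL + NADPH 0.5 mg/mL (final); 16 h, 37 C; CellTiter-Glo, 30 min RT, luminescence.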
# [20] = p53 small molecule agonists, cell-based qHTS assay (AID 1963582; active = well fitted activation curve with a large enough effect in the signal ratio in the repeat runs, not every such curve was filed as active; the % refers to the signal ratio)
# Outline: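 Reporter line: p53RE-bla. Pre-incubation 5 h, 37 C, 5% CO2; compound (DMSO, pin tool) 16 h, 37 C; B/G FRET substrate 2 h RT; fluorescence intensity read.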
# Chain of Beta-2 adrenergic receptor (Homo sapiens) (P07550 whole entry, looked up): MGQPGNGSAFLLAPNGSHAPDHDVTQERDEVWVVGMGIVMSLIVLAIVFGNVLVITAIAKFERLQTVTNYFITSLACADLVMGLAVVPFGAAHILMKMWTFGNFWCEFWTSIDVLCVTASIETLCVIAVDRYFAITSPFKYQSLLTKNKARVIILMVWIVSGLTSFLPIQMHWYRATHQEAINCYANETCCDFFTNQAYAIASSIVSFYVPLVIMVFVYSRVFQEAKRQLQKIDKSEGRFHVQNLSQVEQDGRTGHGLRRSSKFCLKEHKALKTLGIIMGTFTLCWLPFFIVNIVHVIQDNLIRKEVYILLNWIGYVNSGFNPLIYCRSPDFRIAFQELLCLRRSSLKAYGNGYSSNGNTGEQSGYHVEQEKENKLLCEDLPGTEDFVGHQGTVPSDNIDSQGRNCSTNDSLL
# Chain of Muscarinic acetylcholine receptor M1 (Homo sapiens) (P11229 whole entry, looked up): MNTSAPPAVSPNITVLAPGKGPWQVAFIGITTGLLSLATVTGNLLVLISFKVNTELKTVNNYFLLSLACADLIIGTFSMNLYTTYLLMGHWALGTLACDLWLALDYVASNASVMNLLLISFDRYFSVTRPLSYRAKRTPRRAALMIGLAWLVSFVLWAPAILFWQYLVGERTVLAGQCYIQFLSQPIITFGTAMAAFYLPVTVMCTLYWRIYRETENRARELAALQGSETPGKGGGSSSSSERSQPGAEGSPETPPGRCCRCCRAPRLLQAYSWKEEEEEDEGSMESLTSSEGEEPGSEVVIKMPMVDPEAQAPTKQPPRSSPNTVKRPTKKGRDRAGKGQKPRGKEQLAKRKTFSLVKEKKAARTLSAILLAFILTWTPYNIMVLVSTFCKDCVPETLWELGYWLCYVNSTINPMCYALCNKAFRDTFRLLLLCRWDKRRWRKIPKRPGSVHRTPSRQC
# Chain of KiSS-1 receptor (Homo sapiens) (Q969F8 whole entry, looked up): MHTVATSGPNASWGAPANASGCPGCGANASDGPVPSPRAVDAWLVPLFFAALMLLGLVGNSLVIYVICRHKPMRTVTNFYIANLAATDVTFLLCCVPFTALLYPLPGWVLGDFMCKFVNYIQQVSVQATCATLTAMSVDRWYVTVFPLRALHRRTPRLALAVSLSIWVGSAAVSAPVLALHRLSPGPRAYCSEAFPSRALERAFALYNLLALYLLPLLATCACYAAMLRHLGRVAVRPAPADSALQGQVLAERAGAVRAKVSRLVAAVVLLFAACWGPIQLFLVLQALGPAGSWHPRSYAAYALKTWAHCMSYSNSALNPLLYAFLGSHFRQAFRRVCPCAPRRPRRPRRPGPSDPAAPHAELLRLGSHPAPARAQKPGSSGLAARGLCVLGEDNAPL
# Chain of Gonadotropin-releasing hormone receptor (Homo sapiens) (P30968 whole entry, looked up): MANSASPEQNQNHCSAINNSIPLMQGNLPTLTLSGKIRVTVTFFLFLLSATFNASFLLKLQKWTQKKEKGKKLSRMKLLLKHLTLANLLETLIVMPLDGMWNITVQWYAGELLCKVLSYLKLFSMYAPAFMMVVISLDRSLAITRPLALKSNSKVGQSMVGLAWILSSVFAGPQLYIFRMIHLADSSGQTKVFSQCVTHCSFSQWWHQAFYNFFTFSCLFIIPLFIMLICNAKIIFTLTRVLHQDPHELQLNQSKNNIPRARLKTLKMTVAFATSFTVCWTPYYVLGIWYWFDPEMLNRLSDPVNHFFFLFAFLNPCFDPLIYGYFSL
# Chain of 5-hydroxytryptamine receptor 2A (Homo sapiens) (P28223 whole entry, looked up): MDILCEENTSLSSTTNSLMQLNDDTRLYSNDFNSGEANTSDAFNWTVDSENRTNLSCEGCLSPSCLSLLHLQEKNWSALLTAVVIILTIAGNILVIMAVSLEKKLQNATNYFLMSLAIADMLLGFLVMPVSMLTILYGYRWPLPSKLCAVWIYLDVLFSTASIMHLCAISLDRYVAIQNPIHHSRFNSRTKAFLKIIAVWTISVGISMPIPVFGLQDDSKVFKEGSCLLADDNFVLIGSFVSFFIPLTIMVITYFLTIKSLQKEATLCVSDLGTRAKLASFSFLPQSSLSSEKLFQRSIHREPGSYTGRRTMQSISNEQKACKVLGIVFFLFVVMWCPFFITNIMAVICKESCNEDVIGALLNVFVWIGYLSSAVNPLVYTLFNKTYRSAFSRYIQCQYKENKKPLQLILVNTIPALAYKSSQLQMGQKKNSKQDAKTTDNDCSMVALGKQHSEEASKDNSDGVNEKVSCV
# Chain of D(2) dopamine receptor (Homo sapiens) (P14416 whole entry, looked up): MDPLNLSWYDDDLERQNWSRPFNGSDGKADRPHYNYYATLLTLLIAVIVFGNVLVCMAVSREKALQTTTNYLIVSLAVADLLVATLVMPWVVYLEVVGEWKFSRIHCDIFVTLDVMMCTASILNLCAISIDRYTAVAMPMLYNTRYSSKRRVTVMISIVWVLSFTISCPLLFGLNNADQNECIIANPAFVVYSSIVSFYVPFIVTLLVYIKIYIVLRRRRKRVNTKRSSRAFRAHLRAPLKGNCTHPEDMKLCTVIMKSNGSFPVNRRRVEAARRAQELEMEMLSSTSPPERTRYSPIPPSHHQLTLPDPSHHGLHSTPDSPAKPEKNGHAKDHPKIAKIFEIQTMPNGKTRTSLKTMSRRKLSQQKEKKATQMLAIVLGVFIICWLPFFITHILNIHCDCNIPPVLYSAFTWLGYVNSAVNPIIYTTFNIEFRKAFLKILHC
compound,measurement,setting,value
O=C(O)CCCCC(=O)O,Potency,[1],inactive
same,Potency,[2],inactive
same,Potency,[3],inactive
same,Potency,[4],inactive
same,Potency,[5],inactive
same,Potency,[6],inactive
same,Potency,[7],inactive
same,Potency,[8],inactive
same,Potency,[9],inactive
same,Potency,[10],inactive
same,Potency,[11],inactive
same,Potency,[12],inactive
same,Potency,[13],inactive
same,Potency,[14],inactive
same,Potency,[15],inactive
same,Potency,[16],inactive
same,Potency,[17],inactive
same,Potency,[18],inactive
O=C(O)c1cn(-c2ccc(F)cc2)c2cc(N3CCNCC3)c(F)cc2c1=O,Potency,[1],inactive
same,Potency,[2],inactive
same,Potency,[3],inactive
same,Potency,[4],inactive
same,Potency,[5],inactive
same,Potency,[6],inactive
same,Potency,[19],inactive
same,"activity change, negative = inhibition",[15],3.86% [at 19 µM] (inactive)
same,activation,[16],-25.8% [at 19 µM] (inactive)
same,Potency,[18],inactive
CCCCCCCC(=O)O,Potency,[1],inactive
same,Potency,[2],inactive
same,Potency,[3],inactive
same,Potency,[4],inactive
same,Potency,[5],inactive
same,Potency,[6],inactive
same,Potency,[19],inactive
same,Potency,[7],inactive
same,Potency,[8],inactive
same,Potency,[9],inactive
same,Potency,[11],inactive
same,Potency,[12],inactive
same,Potency,[13],inactive
same,Potency,[14],inactive
same,Potency,[15],inactive
same,Potency,[17],inactive
same,Potency,[18],inactive
CC(C)=CCC/C(C)=C/C=O,Potency,[1],inactive
same,Potency,[2],inactive
same,Potency,[3],inactive
same,Potency,[4],inactive
same,Potency,[5],inactive
same,Potency,[19],inactive
same,Potency,[7],inactive
same,Potency,[8],inactive
same,Potency,[20],inactive
same,Potency,[9],inactive
same,Potency,[10],inactive
same,Potency,[11],inactive
same,Potency,[12],inactive
same,Potency,[14],inactive
same,Potency,[15],inactive
same,Potency,[16],inactive
same,Potency,[18],inactive
CC(C)(CO)CO,Potency,[1],inactive
same,Potency,[2],inactive
same,Potency,[3],inactive
same,Potency,[4],inactive
same,Potency,[5],inactive
same,Potency,[6],inactive
same,Potency,[19],inactive
same,Potency,[7],inactive
same,Potency,[8],inactive
same,Potency,[20],inactive
same,Potency,[10],inactive
same,Potency,[11],inactive
same,Potency,[12],inactive
same,Potency,[13],inactive
same,Potency,[14],inactive
same,Potency,[15],inactive
same,Potency,[18],inactive
Cc1cc(=O)n(-c2ccccc2)n1C,Potency,[1],inactive
same,Potency,[2],inactive
same,Potency,[3],inactive
same,Potency,[4],inactive
same,Potency,[5],inactive
same,Potency,[6],inactive
same,Potency,[19],inactive
same,Potency,[7],inactive
same,Potency,[8],inactive
same,Potency,[14],inactive
same,Potency,[15],inactive
same,Potency,[16],inactive
same,Potency,[17],inactive
same,Potency,[18],inactive
CCCCCCCCCCCCCCCC[N+](C)(C)Cc1ccccc1,Potency,[1],inactive
same,Potency,[2],inactive
same,Potency,[3],inactive
same,Potency,[4],inactive
same,Potency,[5],inactive
same,Potency,[6],inactive
same,Potency,[19],53 µM (active) and 33 µM (active) and inactive
same,Potency,[7],41.5 µM (active) and inactive
same,Potency,[9],inactive and 11.6 µM (active)
same,Potency,[10],49.8 µM (active)
same,Potency,[11],0.41 µM (active)
same,Potency,[12],inactive
same,Potency,[15],inactive
same,Potency,[16],inactive
same,Potency,[17],inactive
same,Potency,[18],55.5 µM (active)
CCCCOCCO,Potency,[1],inactive
same,Potency,[2],inactive
same,Potency,[3],inactive
same,Potency,[4],inactive
same,Potency,[5],inactive
same,Potency,[6],inactive
same,Potency,[19],inactive
same,Potency,[7],inactive
same,Potency,[8],inactive
same,Potency,[20],inactive
same,Potency,[9],inactive
same,Potency,[10],inactive
same,Potency,[12],inactive
same,Potency,[13],inactive
same,Potency,[14],inactive
same,Potency,[15],inactive
same,Potency,[17],inactive
same,Potency,[18],inactive
